Bioassay records from PubChem.
PLAP activator = activators of human placental alkaline phosphatase. P05187. purified PLAP enzyme, luminescent substrate read-out; hits give high values. activation fold at 20 µM. 96,000 compounds, 1.2% hits. AID 696; in the data active = activation fold above about 2
HePTP inh = blocks human HePTP tyrosine phosphatase | P35236 | recombinant HePTP phosphatase activity, OD absorbance | inhibition, % at 20 µM | 110,000 compounds, 0.64% hits | AID 521; in the data active = inhibition above about 50%;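 also: plate controls were vehicle for no effect and reference inhibitor for full effect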
Candida biofilm = kills Candida albicans biofilms | C. albicans biofilm + clotrimazole, Alamar Blue | 85,000 compounds, 0.14% hits | inhibition, % at 6 µM;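 active = inhibition above 20%; inactive = inhibition below 20%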;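 also: preformed 24 hr biofilms exposed to compound for 48 hr; 0% = biofilm without compound and 100% = blank killed by clotrimazole plus chlorhexidine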
hDAT+cocaine = human DAT dopamine uptake with cocaine, either direction. AID 449768. B-score at 10 µM. 110,000 compounds, 1.3% hits. Q01959. LLC-PK1 hDAT cells, [14C]-dopamine uptake with cocaine IC80; actives deviate in either direction;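 active = Z score or B-score, a plate-position-corrected score, falls beyond the plate's 99.7% confidence bounds, in either direction; inactive = both scores lie inside the 99.7% bounds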;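 also: scored against the spread of the other compound wells on the same plate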
Target sequence (Q01959 whole entry, looked up): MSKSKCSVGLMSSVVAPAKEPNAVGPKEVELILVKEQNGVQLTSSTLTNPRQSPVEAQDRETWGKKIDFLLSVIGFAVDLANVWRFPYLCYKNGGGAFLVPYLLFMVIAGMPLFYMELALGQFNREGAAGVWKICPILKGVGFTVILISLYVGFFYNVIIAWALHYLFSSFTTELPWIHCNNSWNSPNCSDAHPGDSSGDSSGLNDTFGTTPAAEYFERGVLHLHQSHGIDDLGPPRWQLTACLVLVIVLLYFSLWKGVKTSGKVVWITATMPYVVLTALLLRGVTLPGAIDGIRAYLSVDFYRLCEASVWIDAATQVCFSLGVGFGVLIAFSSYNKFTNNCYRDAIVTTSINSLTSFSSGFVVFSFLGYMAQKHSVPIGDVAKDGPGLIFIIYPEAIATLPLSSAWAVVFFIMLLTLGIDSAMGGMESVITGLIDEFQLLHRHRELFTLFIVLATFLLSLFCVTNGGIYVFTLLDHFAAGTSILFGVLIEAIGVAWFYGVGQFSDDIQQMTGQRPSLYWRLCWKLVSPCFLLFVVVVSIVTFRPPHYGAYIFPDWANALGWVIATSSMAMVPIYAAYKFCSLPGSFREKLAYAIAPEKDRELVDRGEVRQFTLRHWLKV
D1 mod = D1 dopamine receptor (human) allosteric modulation; P21728; HEK293 D1, CRE-luciferase, dopamine EC30 potentiation; actives deviate in either direction; B-score at 10 µM; 58,000 compounds, 5.9% hits;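 active = luminescence count or its row- and column-corrected plate score outside the 99.7% band of the plate's sample wells, on either side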
TNAP act mid DEA = activators of human TNAP at intermediate phosphate acceptor. P05186. purified TNAP, CDP-star luminescence, 100 mM DEA, 30 min; hits give high values; scale: 0 levamisole-inhibited, 1 vehicle-only enzyme. activation factor at 20 µM. 64,000 tested, under 10 active;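 active = activation factor of at least 2 at 20 µM, relative to controls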
D1 PAM confirm = confirmation of human D1 dopamine receptor allosteric modulators; 2,200 compounds, 88% hits; AID 642; HEK293 D1 CRE-luciferase, dopamine EC30 potentiation; hits give high values; shares compounds with D1 mod; luminescence at 10 µM;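 active = luminescence in either of two replicates above the same-plate mean plus 3 SD of the low-dose dopamine control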
D1 ag no DA = D1 (human) signaling in absence of dopamine; shares compounds with D1 mod; HEK293 D1 CRE-luciferase, luminescence, no dopamine; hits give high values; luminescence at 10 µM; 1,900 compounds, 0.8% hits; AID 646; in the data active = luminescence above about 3900
Isoprot counter = alters isoproterenol CRE-luciferase response in HEK293 cells; shares compounds with D1 mod; HEK293 D1 CRE-luciferase, isoproterenol EC30 counter-screen; hits give high values; luminescence at 10 µM; 2,200 compounds, 63% hits;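 active = luminescence in either replicate above plate mean of wells with a partly effective reference agonist dose plus 3 SD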;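 also: isoproterenol raises cAMP through native beta-adrenoceptor Gs so signal bypasses D1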
The depositor's hits bear a star; / = no result shown. This excerpt belongs to a sample that is enriched for hits.

SMILES	PLAP activator	HePTP inh	Candida biofilm	hDAT+cocaine	D1 mod	TNAP act mid DEA	D1 PAM confirm	D1 ag no DA	Isoprot counter
COc1ccc(NC(=O)c2nc[nH]c2C(=O)Nc2ccccc2C)cc1	1	-2.8	9.9	-1.04	7.54*	0.9	14740*	1512	3268*
CCOc1nc(C)ccc1-c1noc(CC)n1	/	/	4.6	0.594	/	/	/	/	/
CCOC(=O)c1c(N)nn(C(=O)CC)c1-c1ccccc1	/	/	/	-0.336	13*	/	17424*	1468	4324*
Cc1nc2cc(NCc3cc4ccccc4[nH]3)ccc2n1C	/	-1.6	/	/	/	/	/	/	/
COc1ccc(NC(=O)CN(Cc2ccccc2)S(=O)(=O)c2ccccc2)cc1Cl	/	9.5	/	/	/	/	/	/	/
Cn1c(/C(C#N)=C/C2CC=CCC2)nc2ccccc21 (stereo not drawn)	1.1	2.3	3.8	-0.527	3.79*	0.9	9264*	1596	3096
Nc1ccc2c(c1)C(=O)c1ccccc1C2=O	/	-4.2	/	/	/	/	/	/	/
CCn1c2ccccc2c2nnc(SCc3ccc(C(=O)OC)o3)nc21	1	7.8	3.7	0.476	5.6*	0.9	9356*	1384	4312*
CCOc1ccccc1NC(=O)C(=O)NCc1ccc2c(c1)OCO2	/	-10.4	/	/	/	/	/	/	/
CCOC(=O)c1ccc(NC(=O)C(=O)NCCOC)cc1	/	8.7	/	/	/	/	/	/	/
COc1ccc(C2C(C(C)=O)=C(O)C(=O)N2CC2CCCO2)cc1 (stereo not drawn)	/	-10.3	/	/	/	/	/	/	/
CCCCCSc1nnc2c(n1)[nH]c1ccc(C)cc12	/	1.2	/	/	/	/	/	/	/
O=C(c1ccco1)N1CCN(S(=O)(=O)c2ccc3c(c2)CCN3C(=O)C2CCC2)CC1	/	-3.3	-11.1	0.893	2.58*	0.9	11588*	1732	4928*
Cc1ccc(S(=O)(=O)NCCCNC(=O)N2CCOCC2)cc1	1	3.8	2.2	1.49	2.95*	0.8	5144	1760	2244
O=[N+]([O-])c1ccc(Cl)cc1NC(c1ccccc1)c1ccccc1	/	10.2	/	/	/	/	/	/	/
COc1ncnc2c1oc1nc(C(C)C)c3c(c12)CC(C)(C)OC3	0.7	3.1	3.8	-0.845	8.71*	1.1	20880*	1744	7356*
CCOc1ccc(N(CC(=O)NCc2ccc(OC)cc2)S(=O)(=O)c2ccc(Br)cc2)cc1	/	5.7	/	/	/	/	/	/	/
O=C(O)CCCCCN1C(=O)C(=O)/C(=C(\O)c2ccc(Br)cc2)C1c1cccc(F)c1 (stereo not drawn)	/	-2.0	/	/	/	/	/	/	/
CCOCCn1c(SCC)nc2c1c(=O)[nH]c(=O)n2C	/	8.0	/	-0.203	1.6	0.9	/	/	/
CC(=O)c1cccc(NC(=O)Nc2cccnc2)c1	/	-6.5	-6.0	0.031	/	1.1	/	/	/
CCOc1nc(C)ccc1-c1noc(-c2ccccn2)n1	1	4.8	-1.4	0.0661	8.02*	0.9	16720*	1708	4016*
CCc1nnc(NC(=O)CSc2nc(C)c3c(c2C#N)CCCC3)s1	1.2	5.6	4.6	0.611	5.77*	1	11752*	/	2960*
CCCCn1c(NCCC)nc2c1c(=O)[nH]c(=O)n2C	0.9	6.2	12.2	0.0462	5.86*	0.9	9640*	1280	2956
CCOc1ccc(C(=O)Nc2nncs2)cc1OCC	1	-3.3	8.6	-0.441	10.2*	1	18420*	1592	4240*
CN1CCN(C(=O)c2nn3c(C(F)(F)F)cc(-c4ccco4)nc3c2Cl)CC1	/	5.0	/	/	/	/	/	/	/
SMILES	PLAP activator	HePTP inh	Candida biofilm	hDAT+cocaine	D1 mod	TNAP act mid DEA	D1 PAM confirm	D1 ag no DA	Isoprot counter
O=c1[nH]c2c(s1)C(c1ccco1)C1C3CCC(C3)C1S2 (stereo not drawn)	1.1	1.8	8.1	-1.05	25.9*	0.9	19088*	1756	3752*
O=C(Nc1ccc(F)c(Cl)c1)c1cnccn1	/	10.2	/	/	/	/	/	/	/
CCOC(=O)N1CCN(C(=O)C(C)(C)Oc2ccc(Cl)cc2)CC1	1.6	-0.5	8.2	0.806	1.91*	0.9	7408*	1572	2568
CC(=O)c1c(O)c(C)c(-c2ccccc2)n(-c2ccccc2)c1=O	0.9	/	/	-0.0085	/	/	/	/	/
COC(=O)Cc1[nH]nc2c1C(c1c[nH]c3ccccc13)C(C#N)=C(N)O2 (stereo not drawn)	1	2.8	7.6	-1.6	7.99*	0.8	10912*	/	3492*
CCOC(=O)c1ccc2c(c1)nc(SCc1cn3ccsc3n1)n2CC	1.3	-0.4	5.3	1.04	12.9*	0.9	23916*	1828	8472*
COc1cccc(C(=O)N2CCN(Cc3ccc(OC)c(Br)c3)CC2)c1	/	12.5	/	/	/	/	/	/	/
CC1=C(C(=O)OCc2ccccc2)C(c2ccccc2Cl)NC(=O)N1 (stereo not drawn)	/	-9.9	/	/	/	/	/	/	/
CC(=NCc1cccnc1)C1=C(O)c2ccccc2C1=O	0.9	2.3	11.0	1.65	3.04*	0.9	5700*	2088	2512
Cc1cc(-n2nc(C)cc2C)nc(N)n1	1	8.3	11.3	-0.083	5.59*	0.9	10308*	/	2752*
CC(C)C[C@H]1C(=O)N2CCC[C@H]2[C@]2(O)O[C@](NC(=O)[C@@H]3C=C4c5cccc6[nH]c(Br)c(c56)CC4N(C)C3)(C(C)C)C(=O)N12 (stereo partly drawn)	/	9.0	0.8	1.78	24.2*	0.8	20940*	18100*	24560*
Cc1ccc(-c2ncnn2-c2ccc(Cl)cc2)cc1	/	4.8	/	/	/	/	/	/	/
COc1ccc(CCNc2nnc(Sc3nnnn3-c3ccccc3)s2)cc1OC	1.4	-4.7	0.6	1.77	5.26*	1	10264*	1392	3060
Cc1ccc(-n2ncc(C#N)c2/N=C/N2CCOCC2)cc1	0.8	-6.3	2.5	0.844	13.6*	1	14372*	1604	4340*
CCn1c(SCC(=O)N(Cc2ccccc2)C2CCS(=O)(=O)C2)nc2ccccc2c1=O (stereo not drawn)	1.3	6.7	0.8	0.0805	8.92*	1	13696*	/	3240*
Cc1ccc(S(=O)(=O)c2cc3c(=O)n4ccccc4nc3n(Cc3ccco3)c2=N)cc1	1.5	11.5	1.5	0.831	4.97*	0.8	15320*	2068	4328*
COc1ccc(-c2cc(C(F)F)n3ncc(C(=O)N4CCN(C(=O)c5ccco5)CC4)c3n2)cc1	1.6	-2.0	13.0	1.75	9.36*	1	13496*	1536	7648*
COc1ccc(CCn2c(N)c(S(=O)(=O)c3cccs3)c3nc4ccccc4nc32)cc1OC	/	0.5	-2.6	-0.442	1.99	1	/	/	/
CC(C)OC(=O)CSc1nc2cccnc2n1C1CCCCC1	1.1	3.8	0.2	0.0974	22.5*	0.9	27160*	1608	4904*
CCOC(=O)c1cnn2c(C(F)F)cc(C3CC3)nc12	/	4.0	1.7	-0.726	3.73*	1	14020*	1636	3336*
Cc1noc(C)c1S(=O)(=O)N(CC(=O)N1CCCCCC1)c1ccc(C(C)C)cc1	1.5	6.0	11.0	0.0654	1.82*	0.9	7028	1368	2460
O=C1CC(N(Cc2ccc3c(c2)OCO3)C(=S)Nc2ccccc2)C(=O)N1c1ccc(Cl)cc1 (stereo not drawn)	/	-9.9	/	/	/	/	/	/	/
